Test results from PubChem BioAssay AID1626 (SRMLSC, 2009).
About 2,000 (0.91%) of roughly 220,000 compounds were called active. Inconclusive results (about 2%) are left out. No stated cut-off is given here; in the data, inconclusive means inhibition above about 80% without an active follow-up result; inactive means below that; test concentration not stated here. These entries were drawn from the full list. Measured potencies and affinities stand elsewhere.

Experiment: M. tuberculosis H37Rv growth inhibitors, H37Rv strain (AID 1626);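 further: bacteria incubated seven days before Alamar blue readout; 0% = bacteria only wells and 100% = bacteria with antibiotic wells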
Settings: hits give high values, concentration not given here
In the case of `COc1ccc(C2C(C(=O)O)c3ccccc3C(=O)N2Cc2ccco2)cc1` (stereo unspecified), the inhibition is reported as -9.26% (inactive).
In the case of `CCOC(=O)Nc1ccc(Oc2ccccc2)cc1`, the inhibition is reported as 8.39% (inactive).
In the case of `COC(=O)c1ccc(NC(=O)NS(=O)(=O)c2ccc(C)cc2)cc1`, the inhibition is reported as 55.9% (inactive).
In the case of `CC(=O)Nc1ccc(NC(=O)Oc2ccccc2)cc1`, the inhibition is reported as -9.97% (inactive).
For `O=C(CCOc1ccccc1)Nc1ccccc1`, the inhibition was 7.71% (inactive).
For `COC(=O)c1ccc(NC(=O)CCOc2ccccc2)cc1`, the inhibition was 23.7% (inactive).
With `CCOC(=O)Nc1cccc(Nc2ccccc2)c1` the inhibition was 3.05% (inactive).
For `CCOC(=O)c1ccc(NC(=O)Nc2ccc(S(N)(=O)=O)cc2)cc1`, the inhibition was -7.07% (inactive).
For `CC(=O)c1ccc(NC(=O)Oc2ccccc2)cc1`, the inhibition was -7.64% (inactive).
For `CC(C)c1ccccc1NC(=O)COc1ccc2c(=O)c(Oc3ccc4ccccc4c3)coc2c1`, the inhibition was 5.82% (inactive).
For `COC(=O)c1cc(NS(=O)(=O)c2cccc(Cl)c2)ccc1N1CCOCC1`, the inhibition was 3.2% (inactive).
For `O=C(CN(CC1CCCO1)C(=O)CCC(=O)Nc1nccs1)NCc1ccccc1` (stereo unspecified), the inhibition was -3.47% (inactive).
With `COc1ccccc1N(C)S(=O)(=O)c1ccc(C(=O)OCC(=O)N2CCCCCC2)cc1` the inhibition was 9.09% (inactive).
For `CC1=NN(C(C#N)c2cccc([N+](=O)[O-])c2)C(C)(C)C1` (stereo unspecified), the inhibition was -1.89% (inactive).
For `CCOC(=O)c1ccc(NC(=O)CN(C)S(=O)(=O)c2ccc(OC)cc2)cc1`, the inhibition was -10.7% (inactive).
For `COc1ccc(NC(=O)CCOc2ccccc2)cc1`, the inhibition was 70.1% (inactive).
With `CC(=O)Nc1ccc(NC(=O)CCSCCc2ccccn2)cc1` the inhibition was -0.22% (inactive).
For `Cc1ccc(OCCCC(=O)Nc2ccc(Br)cc2)cc1`, the inhibition was -4.3% (inactive).
In the case of `Cc1ccc(OCCC(=O)Nc2ccc(F)c(F)c2)cc1`, the inhibition is reported as -1.46% (inactive).
For `Cc1ccc(NC(=O)CCSCCc2ccccn2)cc1`, the inhibition was 71.6% (inactive).
With `O=C(CN1CC(=O)Nc2ccccc21)Nc1ccc(F)c(F)c1` the inhibition was 0.62% (inactive).
With `COc1ccc(CCNC(=O)CSc2cccc3cccnc23)cc1OC` the inhibition was 3.55% (inactive).
In the case of `CCC(C)NC(=O)c1ccccc1SC` (stereo unspecified), the inhibition is reported as 9.14% (inactive).
With `CCN(Cc1cc(=O)[nH]c2ccccc12)C(=O)c1ccc(C)cc1` the inhibition was -2.96% (inactive).
For `COc1ccc(C(=O)NC(=S)Nc2ccc(CN3CCCCC3)cc2)cc1Cl`, the inhibition was 7.56% (inactive).
With `CCOC(=O)c1c(C)oc2ccc(OCC(N)=O)cc12` the inhibition was 8.61% (inactive).
With `Cc1oc2ccc(OC(=O)N(C)C)cc2c1C(=O)OC(C)C` the inhibition was -7.47% (inactive).
With `Cc1oc2ccc(OS(C)(=O)=O)cc2c1C(=O)OC(C)C` the inhibition was -0.97% (inactive).
With `COC(=O)c1c(C)oc2ccc(OC(=O)N3CCOCC3)cc12` the inhibition was -6.17% (inactive).
For `COC(=O)c1c(C)oc2ccc(NS(=O)(=O)c3cccs3)cc12`, the inhibition was 2.07% (inactive).
For `CCOC(=O)c1c(C)oc2ccc(OS(C)(=O)=O)cc12`, the inhibition was 0.04% (inactive).
In the case of `COC(=O)c1ccc(CSc2nc3c(cnn3-c3ccc(C)cc3)c(=O)[nH]2)o1`, the inhibition is reported as -0.23% (inactive).
In the case of `CC1(C)C(=O)Nc2ccccc2N1C(=O)COc1ncnc2ccccc12`, the inhibition is reported as 4.16% (inactive).
In the case of `O=C(C[n+]1ccc(/C=N/O)cc1)NCc1ccccc1`, the inhibition is reported as -12.5% (inactive).
In the case of `COc1cc(CCNc2ccc3nnc(-c4ccccc4)n3n2)cc(OC)c1OC`, the inhibition is reported as 10.3% (inactive).
For `O/N=C1\CCCCc2ccccc21`, the inhibition was -4.26% (inactive).
With `CC12CCC(C(=O)N3CCN(C(c4ccccc4)c4ccccc4)CC3)(OC1=O)C2(C)C` (stereo unspecified) the inhibition was 1.93% (inactive).
In the case of `CC(Nc1nc(-c2ccc(Cl)cc2)cs1)c1nc2cc(Cl)c(N3CCCCC3)cc2n1CCOCCO` (stereo unspecified), the inhibition is reported as 44.5% (inactive).
With `CC(Nc1nc(-c2ccc(F)cc2)cs1)c1nc2cc(Cl)c(N3CCCCC3)cc2n1CCCO` (stereo unspecified) the inhibition was 78% (inactive).
With `CC(Nc1nc(-c2ccc(F)cc2)cs1)c1nc2cc(Cl)c(N3CCCCC3)cc2n1CCOCCO` (stereo unspecified) the inhibition was 19.6% (inactive).
For `COc1ccc(-c2csc(NC(C)c3nc4cc(Cl)c(Cl)cc4n3CCCO)n2)cc1` (stereo unspecified), the inhibition was 5.27% (inactive).
In the case of `Cc1ccc(NC(=O)c2cc(NC(=O)C3CC=CCC3C(=O)O)ccc2N2CCOCC2)cc1Cl` (stereo unspecified), the inhibition is reported as -6.7% (inactive).
For `CN(C)CCn1c(NC(=O)c2ccc(Cl)cc2)nc2ccccc21`, the inhibition was 65.2% (inactive).
For `CCn1c(CNC(=O)c2ccccc2)nc2ccccc21`, the inhibition was -6.06% (inactive).
In the case of `CCN(CC)CCn1c(NC(=O)c2ccc(Cl)cc2)nc2ccccc21`, the inhibition is reported as 57.6% (inactive).
For `CC(C)NC(=O)c1cccc(Cn2cc(Cl)cn2)c1`, the inhibition was -2.76% (inactive).
For `Cn1c(NC(=O)c2cccc(Cn3cc(Cl)cn3)c2)nc2ccccc21`, the inhibition was 84.7% (inactive).
With `O=C(Nc1nc2ccccc2n1CCN1CCCC1)c1ccc(Cl)cc1` the inhibition was 58.7% (inactive).
With `CCn1c(NC(C)=O)nc2ccccc21` the inhibition was 2.94% (inactive).
For `CC(=O)Nc1nc2ccccc2n1CCN1CCOCC1`, the inhibition was -6.15% (inactive).
In the case of `Cc1c(C(=O)N/N=C/c2ccc(N3CCOCC3)cc2)nc2ccccn12`, the inhibition is reported as 3.49% (inactive).
In the case of `CC(c1ccccc1)c1nnc(NC(=O)c2ccc3c(c2)OCO3)s1` (stereo unspecified), the inhibition is reported as 6.54% (inactive).
With `O=C(OCCN1C(=O)c2ccccc2C1=O)C1CCN(S(=O)(=O)c2cccs2)CC1` the inhibition was -5.04% (inactive).
For `CCCCNC(=O)N1CCN(C/C=C/c2ccccc2)CC1`, the inhibition was 5.68% (inactive).
In the case of `O=C(c1ccc(C(F)(F)F)cc1)N1CCCCC1`, the inhibition is reported as -0.08% (inactive).
With `Fc1cccc(NC(=S)NCc2cccnc2)c1` the inhibition was 21.1% (inactive).
With `O=c1c2cc(-c3ccccc3)sc2nc2n1N=C(c1ccccc1)CS2` the inhibition was 10.6% (inactive).
For `CCCCN(CCCC)Cc1cc2ccccc2c2c1COC2`, the inhibition was 4.07% (inactive).
For `CCCn1c(NC(=S)Nc2ccccc2)nc2ccccc21`, the inhibition was 7.73% (inactive).
In the case of `CCn1c(C(C)NC(=O)c2cccs2)nc2ccccc21` (stereo unspecified), the inhibition is reported as 2.83% (inactive).
In the case of `CCCn1c(C(C)NC(=O)c2ccccc2)nc2ccccc21` (stereo unspecified), the inhibition is reported as 0.32% (inactive).
For `CCCn1c(CNC(=O)c2ccccc2)nc2ccccc21`, the inhibition was -0.92% (inactive).
In the case of `CCCn1c(NCCO)nc2ccccc21`, the inhibition is reported as -2.95% (inactive).
With `CCCn1c(Nc2nc3ccccc3n2C)nc2ccccc21` the inhibition was 2.56% (inactive).
For `CCCn1c(Nc2ccccc2C)nc2ccccc21`, the inhibition was -8.39% (inactive).
For `CCn1c(CCCNC(=O)c2cccs2)nc2ccccc21`, the inhibition was -2.25% (inactive).
With `Cc1onc(-c2ccccc2Cl)c1C(=O)N1C=CC(C(F)(F)Cl)=NCC1` the inhibition was 1.09% (inactive).
In the case of `O=C(NCc1ccc(Cl)cc1)c1cc(-c2cccs2)on1`, the inhibition is reported as -1.76% (inactive).
In the case of `Cc1cccc(SCC(=O)Nc2ccccc2[N+](=O)[O-])c1`, the inhibition is reported as 7.5% (inactive).
In the case of `COc1ccc(N=C2S/C(=C\c3ccc(OCC(=O)O)cc3)C(=O)N2CCc2c[nH]c3ccccc23)cc1`, the inhibition is reported as -4.37% (inactive).
In the case of `Cc1ccc(C)c(CN2C(=O)COc3ccc(C(=O)c4ccccc4C(=O)O)cc32)c1`, the inhibition is reported as 15.8% (inactive).
In the case of `CCN(CC)S(=O)(=O)c1cccc(NC(=O)COC(=O)CNC(=O)c2cccc(F)c2)c1`, the inhibition is reported as -4.29% (inactive).
With `Cc1ccccc1NS(=O)(=O)c1cc(C(=O)NCc2ccco2)ccc1C` the inhibition was -1.94% (inactive).
With `COc1cc(NC(=O)CSc2nnc(C)s2)cc(OC)c1OC` the inhibition was 0.33% (inactive).
With `CCn1cc(Cl)c(C(=O)Nc2nc3ccccc3n2CCN2CCCCC2)n1` the inhibition was 3.91% (inactive).
For `CCn1c(NC(=O)Nc2ccccc2OC)nc2ccccc21`, the inhibition was 81.5% (inactive).
In the case of `Cc1ccc(-c2nc(C(F)(F)F)cc(=O)[nH]2)cc1`, the inhibition is reported as -0.92% (inactive).
With `CCOC(=O)c1c(NC(=O)c2nn(CC)cc2Br)c(C#N)cn1-c1ccccc1` the inhibition was -6% (inactive).
For `CC(C)Oc1cccc(C(=O)C2CCCN(Cc3ccon3)C2)c1` (stereo unspecified), the inhibition was 5.09% (inactive).
With `CCn1ccnc1CN1CCCC(C(=O)c2cc(C)c(OC)c(C)c2)C1` (stereo unspecified) the inhibition was 9.37% (inactive).
With `COc1ccc(OC)c(CN2CCCC(C(=O)c3ccccc3SC)C2)c1` (stereo unspecified) the inhibition was 5% (inactive).
With `COc1ccc(O)c(CN2CCCC(C(=O)c3ccccc3SC)C2)c1` (stereo unspecified) the inhibition was -3.14% (inactive).
In the case of `Cc1ncc(CN2CCCC(C(=O)c3cccc(OC(C)C)c3)C2)s1` (stereo unspecified), the inhibition is reported as -0.24% (inactive).
With `CCOC(=O)N1CCC(N2CCCC(C(=O)c3cccc(OC)c3)C2)CC1` (stereo unspecified) the inhibition was 0.16% (inactive).
In the case of `CCn1ccnc1CN1CCCC(C(=O)c2ccc(OC)cc2OC)C1` (stereo unspecified), the inhibition is reported as -1.43% (inactive).
With `CCOC(=O)N1CCC(N2CCCC(C(=O)c3cc(C)c(OC)c(C)c3)C2)CC1` (stereo unspecified) the inhibition was -0.88% (inactive).
In the case of `c1ccc(-c2cnc(SCCN3CCOCC3)n2CC2CCCO2)cc1` (stereo unspecified), the inhibition is reported as 4.09% (inactive).
For `CCN(CC)C(=O)C(=O)c1cccn1-c1c(Cl)cccc1C#N`, the inhibition was -1.07% (inactive).
In the case of `NC(=O)c1cn(-c2ccccc2)nc1-c1cccnc1`, the inhibition is reported as -9.42% (inactive).
In the case of `CC1CC(=O)N(CC(=O)NCc2ccco2)c2ccccc2S1` (stereo unspecified), the inhibition is reported as -7.83% (inactive).
With `O=C(CCc1nnc(CCc2c[nH]c3ccccc23)o1)NC1CCC1` the inhibition was -2.04% (inactive).
For `COc1ccc(NC(=O)c2ccccc2[N+](=O)[O-])cc1`, the inhibition was -5.35% (inactive).
In the case of `Cc1c(C(=O)NCCCn2ccnc2)oc2ccccc12`, the inhibition is reported as 3% (inactive).
With `CCc1ccc(/C=N/NC(=O)c2cc(C)on2)s1` the inhibition was 4.86% (inactive).
For `CC(C)CCNC(=O)CCSCCC(=O)NCCC(C)C`, the inhibition was -5.9% (inactive).
With `COc1cccc(C(=O)C2CCCN(Cc3cccc(C)n3)C2)c1` (stereo unspecified) the inhibition was 6.54% (inactive).
In the case of `COc1c(C)cc(C(=O)C2CCCN(Cc3ccccn3)C2)cc1C` (stereo unspecified), the inhibition is reported as 52.1% (inactive).
For `Cc1cccc(CN2CCCC(C(=O)c3ccc4c(c3)OCO4)C2)n1` (stereo unspecified), the inhibition was 9.77% (inactive).
In the case of `COc1ccc(C(=O)C2CCCN(Cc3cccc(C)n3)C2)c(OC)c1` (stereo unspecified), the inhibition is reported as -9.04% (inactive).
With `COc1ccc(C(=O)C2CCCN(Cc3cnc(C)s3)C2)c(OC)c1` (stereo unspecified) the inhibition was 1.52% (inactive).
With `COc1ccc(C(=O)C2CCCN(Cc3cnc(C)s3)C2)cc1OC` (stereo unspecified) the inhibition was -7.69% (inactive).
